We go through 98 molecules from PubChem BioAssay AID1825 (The Scripps Research Institute Molecular Screening Center, 2009).

In general, inhibition refers to the change of the read-out against control, counted positive when it falls.

Each structure is given as a SMILES string. The whole screen tested about 290,000 compounds, of which about 2,300 (0.79%) were called active. This is one part of a sample in which actives are shown more often than they occur. Unmarked numbers belong to inactive results. Rule as the data show it: active = inhibition above about 22%; inactive = the rest.

The assay is described as follows: cytotoxicity in IEC-6 intestinal epithelial cells, primary screen, cytotoxicity control for KLF5 inhibitor project, cell-based, luminescence (AID 1825).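 Also: 0% = plate median of test compound wells and 100% = cytotoxic reference compound wells.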 The settings on record: IEC-6 cytotoxicity, luminescence viability; at 5 µM; active compounds read high.
`COCCNc1cc(-c2ccccc2)nc2cc(-c3cccc(F)c3)nn12`: the inhibition was 2.5%.
The result for `CN(CCc1ccccn1)C1CCCN(S(=O)(=O)c2ccccc2Cl)C1` (stereo not drawn) reads 5.5%; that for `Cc1cccc(-n2ncc(C#N)c2-n2cccc2)c1`, 1.1%.
The result for `CSc1ccc(/C=N\NC(=O)COc2ccc(Cl)cc2Br)cc1` reads 7.1%; that for `O=C(OCc1ccc(-c2ccccc2)cc1)c1cccc(O)c1`, -3.8%; that for `CC[C@H]1CN2CCc3cc(OC)c(OC)cc3[C@@H]2C[C@@H]1C[C@H]1NCCc2cc(OC)c(OC)cc21`, 98.9% (active).
The result for `COc1ccc(/C=C/c2noc(-c3ccccc3OC(C)=O)n2)cc1` reads -0.4%; that for `O=C(Cc1ccc([N+](=O)[O-])cc1)Nc1ccc(C(=O)N2CCOCC2)cc1`, -2.8%; that for `COC(=O)CSc1nnc(NC(=O)CCc2ccccc2)s1`, 8.2%.
On to `COc1ccccc1N(CC(=O)N/N=C(\C)c1ccccc1O)S(=O)(=O)c1ccc(C)cc1`, for which the inhibition was 33.8% (active).
Consider `COCCn1c(SCC(=O)Nc2nc(C)cs2)nnc1C(C)C`, for which the inhibition was 1.6%.
As for `Cc1cccc(Nc2nc(-c3ccccc3)cs2)n1`, the figure is 5.9%; as for `Cc1cccc2sc(N(CCCN(C)C)C(=O)CCS(=O)(=O)c3ccccc3)nc12`, 11.3%; as for `Cc1nc(Cl)c2oc3ccccc3c2n1`, -5.3%.
The result for `O=C(NCCc1ccccn1)c1cccnc1Oc1ccc(Cl)cc1` reads 5%; that for `COc1ccc(Nc2oc(-c3ccccc3Cl)nc2C#N)cc1`, 26.1% (active); that for `COc1ccc(CNS(=O)(=O)c2ccc(-c3cnc(C4CC4)o3)cc2)cc1`, -1.9%.
The result for `O=S(=O)(NCCc1ccc(Cl)cc1)c1cccs1` reads 6.4%; that for `CNC[C@H](CC1CCCCC1)NC[C@H](NCCC1CCCC1)[C@H](C)O`, 36.1% (active).
For the molecule `S=C(Nc1ccc(Br)cc1)NC1CCN(Cc2ccccc2)CC1`, the inhibition is 11.3%.
For `O=C(COC(=O)c1ccc(F)cc1)Nc1nc2ccc([N+](=O)[O-])cc2s1`, the inhibition is -0.2%.
The result for `NS(=O)(=O)c1ccccc1NC(=O)c1c(O)c2ccccc2[nH]c1=O` reads -0.5%; that for `COc1ccccc1N1CCN(C(=O)c2cc(=O)c3cc(C)cc(C)c3o2)CC1`, 93.6% (active); that for `CCOC(=O)N1CCN(CCC(=O)Nc2ccccc2)CC1`, -5.3%.
As for `COc1cc(OC)cc(C(=O)N[C@H](C(=O)Nc2nc3ccccc3[nH]2)C(C)C)c1`, the figure is 18.7%.
The result for `CCn1ccnc1CN(C)C(=O)c1cc(COc2ccc(-n3cncn3)cc2)on1` reads -7.1%; that for `CSc1ncc(Cl)c(C(=O)Nc2cc(C)ccc2C)n1`, 4.1%; that for `CN(CC(=O)O)S(=O)(=O)c1ccc2oc3ccccc3c2c1`, -1.3%.
`CCN1CCN(CCNC(=O)c2ccc(/C=C3/Sc4ccccc4N(Cc4cccc(C)c4)C3=O)cc2)CC1`: the inhibition was 7.2%.
As for `CC(NC(=O)Cn1cc(C(F)(F)F)cc(Cl)c1=O)c1ccccc1` (stereo not drawn), the figure is 4.4%; as for `Cc1ccc2cc(C)c(N3CCN(c4ccc(F)cc4)CC3)nc2c1`, -5.5%.
As for `Cc1cccc(NC(=S)NC(=O)c2ccc(Br)o2)c1`, the figure is 1.6%; as for `O=c1oc2ccccc2cc1-c1cn(-c2ccccc2)c(=S)[nH]1`, 30.6% (active).
The result for `C/C(=N\N(C)C)c1ccc(OCCOc2ccc([N+](=O)[O-])cc2)cc1` reads 2.8%; that for `Cc1nc2ccccc2c(=O)n1Cc1ccc([N+](=O)[O-])cc1`, -1.7%; that for `CCSc1ncc(Cl)c(C(=O)Nc2cc(C)ccc2C)n1`, 5.4%.
With `CCC(C)N1CC(=O)N2Cc3[nH]c4ccccc4c3C[C@H]2C1=O` (stereo partly drawn), the inhibition was 9.4%.
The result for `CCOc1cc(C(=O)N2CCc3cc(OC)c(OC)cc3C2)ccc1OC(F)F` reads 90% (active); that for `Cc1cc(N/N=C\c2ccc(Br)cc2)nc(-n2nc(C)cc2C)n1`, -0.5%; that for `COc1ccc(CN2CCC(n3nccc3NC(=O)CCCc3ccccc3)CC2)cc1C`, 2.8%.
As for `CC(C)=C(NC(=O)c1ccccc1)C(=O)N/N=C(\C)c1ccccc1O`, the figure is 4%.
For the molecule `O=C(c1cc2ccccc2s1)N1CCN(c2ccccn2)CC1`, the inhibition was 3.8%.
Consider `CCOc1ccccc1N1CCN(C(=O)c2ccc3[nH]c(C)c(C)c3c2)CC1`, for which the inhibition was 36.2% (active).
For `CCOC(=O)c1c(C)[nH]c2c1-c1ccccc1C(=O)C2=O`, the inhibition was 43.3% (active).
As for `O=C(Cc1ccc(-c2ccccc2)cc1)NC(c1ccccc1)c1ccccc1`, the figure is -1.8%; as for `COc1ccccc1CCNS(=O)(=O)c1cn(C)nc1C`, -1.7%; as for `COc1ccc(C2=Nc3cc(C)ccc3OC2)cc1`, -0.6%.
As for `Cc1nc(Nc2ccccc2F)c2nnn(Cc3ccccc3Cl)c2n1`, the figure is -5.6%; as for `C=CCOC(=O)C1=C(C)NC(SCC(=O)OCC)=C(C#N)C1c1ccc(C)cc1` (stereo not drawn), 0.1%.
As for `C[C@@H](NC(=O)[C@@H]1Cc2ccccc2CN1)C(=O)NC1CCCC1`, the figure is 0.2%; as for `CN(NC(=O)c1ccccc1F)c1nc(C(F)(F)F)nc2ccccc12`, 83.3% (active); as for `COc1ccc(/C=N/N(C)C2=NS(=O)(=O)c3ccccc32)cc1OC`, -2.2%.
As for `CCCOc1ccc(C2=CSC3=NCCN23)cc1Cl`, the inhibition was -2.6%.
Regarding `CC(C)(C)n1nnnc1C(c1ccccc1F)N1CCN(C(=O)c2ccco2)CC1` (stereo not drawn), the inhibition is -4.7%.
The result for `COc1ccc(Cl)cc1NC(=O)CN(C)Cc1ccc(OC)c(OC)c1` reads 5.1%; that for `O=C1C(=O)N(CC2COc3ccccc3O2)c2ccccc21` (stereo not drawn), 65.8% (active); that for `COc1ccc(N2CCN(S(=O)(=O)c3ccc4c(c3)NC(=O)C(C)C(=O)N4)CC2)cc1` (stereo not drawn), 1%.
As for `COC(=O)C1=C(C)NC(=O)CC1c1ccccc1OC` (stereo not drawn), the figure is -0.1%.
The result for `O=C(CN1CCCCCC1)Nc1ccc(Cl)cc1F` reads 8.4%; that for `O=c1[nH]cnc(O)c1C(c1ccc(F)cc1)c1c(O)nc[nH]c1=O`, -4.2%; that for `CC(=O)NCC(=O)NC1CCCc2c1cnn2-c1ccccc1F` (stereo not drawn), -1.9%.
In the case of `O=C(NCc1ccccc1)C(c1ccco1)N(C(=O)c1csnn1)c1ccccc1F` (stereo not drawn), the inhibition is 0.2%.
As for `COc1cc2c(cc1OC)C(c1ccncc1)CC(=O)N2` (stereo not drawn), the figure is 1%; as for `Cc1ccc(Nc2c3c(nc4ccccc24)CCC3)cc1`, 7.5%.
On to `Cc1nn(CCCC(=O)NCc2ccccc2Cl)c(=O)c2nccn12`, for which the inhibition was -5.6%.
As for `O=C(C1CCCO1)N1CCC(c2nc3ccccc3[nH]2)CC1` (stereo not drawn), the figure is -5.3%.
The result for `CC1CCCCN1S(=O)(=O)c1ccc(C(=O)Nc2nnc(-c3cccs3)o2)cc1` (stereo not drawn) reads 29.2% (active); that for `O=C(c1ccc(S(=O)(=O)N2CCCC2)cc1)N1CCN(c2ccccc2F)CC1`, 2.3%.
Regarding `Cc1cccc(NS(=O)(=O)c2ccc(-c3cnc(C4CC4)o3)cc2)c1`, the inhibition is 77.2% (active).
The result for `CCc1cccc(NC(=O)C2CCCN(S(=O)(=O)c3ccc4[nH]c(=O)ccc4c3)C2)c1` (stereo not drawn) reads -2.8%; that for `O=c1ccc2cc(S(=O)(=O)NCCCc3ccccc3)ccc2[nH]1`, -3.7%; that for `COC(=O)c1sccc1NS(=O)(=O)c1ccc(F)cc1F`, 1%.
As for `COc1ccc(/C=C/C(=O)Nc2ccc(C34CC5CC(CC(O)(C5)C3)C4)cc2)cc1OC`, the figure is 18.5%; as for `Cc1ccc(-c2nn(-c3ccccc3)cc2/C=C2\SC(=S)N(CCCCCC(=O)O)C2=O)o1`, -8.8%.
With `CCCC1=Nc2cc(C(=O)NCCN3CCCC3)ccc2Sc2ccccc21`, the inhibition is -2.7%.
As for `CCOC(=O)C1=C(N)N2C(=O)C(C)SC2=C(C(=O)OCC)C1c1cc(OC)c(OC)c(OC)c1` (stereo not drawn), the figure is 25.5% (active); as for `CC(C)[C@@H](C(=O)O)N(Cc1cccc(CN([C@H](C(=O)O)C(C)C)S(C)(=O)=O)c1)S(C)(=O)=O`, -3.4%.
For the molecule `N#C/C=C/N1CCN(Cc2ccc3c(c2)OCO3)CC1`, the inhibition was -5.9%.
Regarding `CC(C)c1cc(C(=O)N/N=C/c2ccoc2)c(O)c(C(C)C)c1`, the inhibition is -1.3%.
As for `CC(=O)NCCNC(=O)c1cc(-c2cccc3ccccc23)nc2ccccc12`, the figure is 4.3%.
On to `CSc1ncccc1C(=O)Nc1ccc(C)cn1`, for which the inhibition was 4.3%.
For the molecule `O=C1NC(Nc2nc3ccccc3s2)(C(F)(F)F)C(=O)N1C1CCCCC1` (stereo not drawn), the inhibition is 28.2% (active).
The result for `O=S(=O)(Cc1nnnn1-c1ccccc1)c1ccccc1` reads 1.5%; that for `CN1C2CCC1CC(NC(=O)c1ccc([N+](=O)[O-])cc1)C2` (stereo not drawn), 5%; that for `COc1ccc(-c2cc(C(F)(F)F)nc(S(C)(=O)=O)n2)cc1OC`, 26.4% (active).
As for `COc1ccc(CC(=O)N/N=C(\C)c2ccccn2)cc1`, the figure is 2%; as for `COc1ccc(-n2nnnc2-c2nc3ccccc3s2)cc1`, -9%; as for `O=C(c1cc(COc2ccc(F)c(F)c2)on1)N1CCOCC1`, 0.8%.
The result for `O=C(/C=C/Sc1ncn[nH]1)c1ccc(Cl)cc1` reads 96.3% (active); that for `C/C(=N\NC(=O)CNc1cccc2ccccc12)c1ccc(Br)s1`, 0.2%; that for `Cc1ccc(Cl)cc1NC(=O)C1CCCN(c2cnccn2)C1` (stereo not drawn), -2.8%.
As to `CCN(C(=O)COC(=O)c1ccc(COc2ccc3c(C)cc(=O)oc3c2)cc1)C1CCS(=O)(=O)C1` (stereo not drawn), the inhibition was -1.8%.
With `CCOC(=O)C1=C(c2ccc(OC)cc2)C(=O)c2ccccc2C1=O`, the inhibition is -1.7%.
As for `COc1cccc(N2C(=O)CN(Cc3ccccc3)C2=S)c1`, the figure is 9.4%.
The result for `O=C(Nc1nnc(S(=O)(=O)N2CCOCC2)s1)c1cccc(Br)c1` reads 0.3%; that for `Cc1ccc(C)c(Cn2cnc3c(oc4ccccc43)c2=O)c1`, 19.8%.
On to `CCCCCCCCn1c2c(c(=N)c3c1CCC3)CCCC2`, for which the inhibition is 47.1% (active).
As for `Cc1cc(C(=O)N/N=C\C(Br)=C\c2ccccc2)c(C)o1`, the figure is 11.7%.
